Screen size: about 2,200 compounds; about 1,200 (55%) were called active. Cut-off not given; nearly all actives show IC50 up to about 92 µM. So high a share suggests a set chosen from earlier hits. This is one part of the list.

As a reminder, the IC50 is the concentration at which inhibition is half-maximal.

A short description of the test: counter assay for TAg ATPase ADP read-out – biochemical, ADP-Hunter, fluorescence, counter-screen (AID 2501).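 Further: purified T antigen ATPase.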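 On inhibition: higher means more inhibition.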 As to conditions: series mostly up to 100 µM.
Regarding `C(=N\Nc1nc2ccccc2[nH]1)/c1cccs1`, the IC50 was 7.86 µM (active).
As for `Cc1cc(C)c(S(=O)(=O)Nc2ccc(O)cc2)cc1C`, the IC50 was 12.1 µM (active).
Under `N#Cc1ccsc1NC(=O)CN1CCN(c2ccc(O)cc2)CC1` stands 6.3 µM (active).
Under `COCCCN(Cc1ccco1)C(=O)Cn1ncc2c(=O)oc3ccc(C)cc3c21` stands “inactive”; under `Cc1cnc(C(=O)Nc2ccc(S(=O)(=O)NCC(C)C)cc2)cn1`, “inactive”.
`C=CCn1c(SCC(=O)c2ccc(O)c(O)c2)nnc1-c1ccccc1OC`: the IC50 is 10.2 µM (active).
The figure for `CCOc1cc(/C=N\NC(=O)CC(=O)NCCc2ccccc2)ccc1O` is 4.71 µM (active); for `COc1cccc(C=Nc2ccc(N3CCOCC3)cc2)c1O` it is 5.29 µM (active).
Consider `O=C1c2ccccc2NC2(CCCCC2)N1c1ccc(O)cc1`, for which the IC50 is 5.01 µM (active).
`COc1cc(Cn2c(-c3ccc(O)c(OC)c3)nc3ccccc32)ccc1O`: the IC50 was 0.9 µM (active).
Under `COc1ccc(NC2CCCN(C(=O)c3cccc(C(F)(F)F)c3)C2)cc1OC` (centres undefined) stands 12 µM (active); under `C#CCOCCOCCOCCNc1nc(N2CCN(C(=O)CCCCCCCCCCNC(=O)[C@H]([C@@H](C)CC)n3cc(CCCCN=C(N)N)nn3)CC2)nc(N2CCN(C(=O)CCCCCCCCCCNC(=O)[C@H]([C@@H](C)CC)n3cc(CCCCN=C(N)N)nn3)CC2)n1`, “inactive”.
Under `COc1cc(/C=C2/C(=N)N3C(=NC2=O)SN=C3S(C)(=O)=O)ccc1OS(=O)(=O)c1ccc(C)cc1` stands “inactive”; under `NC(=O)c1ccc(N2CCN(c3ccc(O)cc3)CC2)c([N+](=O)[O-])c1`, 7.83 µM (active).
As to `C=C1CC(C(=O)N/N=C/c2ccc(O)cc2)C1`, the 50% inhibitory concentration (IC50) is 5.39 µM (active).
Regarding `CCc1c(C(=O)c2ccc(Cl)cc2)oc2c(C)c3oc(=O)cc(C)c3cc12`, the IC50 entry was “inactive”.
Take `CC(C)(C)c1ccc(OCC(O)CS(=O)(=O)c2ccccn2)cc1` (centres undefined): the IC50 entry was “inactive”.
As for `CCN(CC)c1ccc(NC(=O)c2ccco2)cc1`, the IC50 is 4.57 µM (active).
The figure for `COc1cc(/C=C2\SC(=S)N(C(C(=O)O)c3ccccc3)C2=O)ccc1O` (centres undefined) is 7.98 µM (active); for `CC(NCC(=O)Nc1cc(S(=O)(=O)N2CCCCCC2)ccc1Cl)c1ccccc1` (centres undefined) it is “inactive”; for `Oc1ccc(N=Cc2cc(Br)c(N3CCOCC3)o2)cc1` it is 8.18 µM (active).
The entry for `O=C(NNC(=O)c1ccccc1-n1cccc1)c1ccc(Cl)cc1Cl` is “inactive”; for `CC1=NN(c2cccc(C(=O)O)c2)C(=O)/C1=C\C=C\c1ccco1` it is “inactive”.
Under `O=c1cc(CN2CCN(c3ccc(O)cc3)CC2)nc2scc(-c3ccccc3)n12` stands 9.38 µM (active); under `COc1ccc(N2CCN(c3cc(=O)n(Cc4ccc(F)cc4)c(=O)[nH]3)CC2)cc1`, “inactive”.
In the case of `O=C(Nc1ccon1)c1cc2ccccc2oc1=O`, the IC50 result is “inactive”.
For the compound `O=C(CN1CCN(c2ccc(O)cc2)CC1)Nc1cc(S(=O)(=O)N2CCOCC2)ccc1Cl`, the half-inhibitory concentration (IC50) is 6.43 µM (active).
As for `COc1ccc(NC2CCCN(C(=O)CCn3cccn3)C2)cc1` (centres undefined), the half-inhibitory concentration (IC50) is 5.33 µM (active).
For the compound `O=C(Nc1ccc(O)cc1)/C(=C\c1ccncc1)NC(=O)c1ccccc1`, the IC50 was 10.7 µM (active).
For `O=C(O)c1cc(Nc2cc(Cl)c3nonc3c2[N+](=O)[O-])ccc1O`, the IC50 entry was “inactive”.
The entry for `Cc1ccc(-n2nnnc2C(Cl)(Cl)c2nnnn2-c2ccc(C)cc2)cc1` is “inactive”; for `COc1ccc(NCN2C(=O)C3C4C=CC(C4)C3C2=O)cc1` (centres undefined) it is 11.4 µM (active).
Under `Oc1cnn(-c2ccccc2)c1` stands 7.63 µM (active); under `COc1ccc(C(=O)N2CCN(C(=O)C3COc4ccccc4O3)CC2)cc1` (centres undefined), “inactive”; under `CC(C)CCNC(=O)CCCc1ccccc1`, “inactive”.
Under `COC(=O)C1=C(O)/C(=C/c2cccc(OC)c2O)N=C1C` stands 6.57 µM (active); under `O=c1c(C(c2c(O)nc3n(c2=O)CCS3)c2cccc3ccccc23)c(O)nc2n1CCS2`, 20.9 µM (active).
Regarding `Cc1cccc(C)c1NC(=O)C(c1ccc([N+](=O)[O-])cc1)N(C)C(=O)c1ccccn1` (centres undefined), the IC50 result was “inactive”.
For `O=C(O)c1cc(-c2ccco2)nc2cc3ccccc3cc12`, the IC50 entry was “inactive”.
Consider `COc1ccc2cc(-c3[nH]ncc3CN3CCCN(c4ccccc4)CC3)ccc2c1`, for which the IC50 entry is “inactive”.
As for `Cc1oc(-c2cccs2)nc1CN1CCN(C(C)C)C(CCO)C1` (centres undefined), the IC50 result was “inactive”.
Under `O=C(NNC(=O)c1ccccc1O)c1ccc(-c2ccc([N+](=O)[O-])cc2)o1` stands “inactive”.
The figure for `COc1ccc(S(=O)(=O)Nc2c(O)ccc3ccccc23)cc1OC` is 54.9 µM (active); for `Cc1cc(C(=O)c2cccs2)c(N)s1` it is 32.8 µM (active); for `N#CC1=C(S)N(c2ccccc2)C(c2ccc(-c3ccc(Cl)c(Cl)c3)o2)NC1=O` (centres undefined) it is “inactive”.
With `CN(C)c1ccc(NS(=O)(=O)c2ccc(Cl)cc2)cc1`, the IC50 was 5.63 µM (active).
Regarding `COc1cc(/C=N/NC(=O)NC2CCCCC2)ccc1O`, the IC50 was 3.75 µM (active).
On to `COc1cc(/C=N\NC(=O)CNC(=O)c2cccc([N+](=O)[O-])c2)ccc1O`, for which the IC50 is 2.18 µM (active).
On to `CCOc1ccc(N2C(=O)CC(N3CCOCC3)C2=O)cc1` (centres undefined), for which the IC50 result is “inactive”.
The entry for `c1coc(-c2nnc3sc(Cc4cccs4)nn23)c1` is “inactive”.
For the compound `O=C1CSC(=Nc2ccc(O)cc2)N1c1ccc(O)cc1`, the 50% inhibitory concentration (IC50) was 3.6 µM (active).
The entry for `Cc1cccc(OCC(=O)NC(=S)NNC(=O)c2ccncc2)c1` is “inactive”; for `Cc1nnc(N/N=C/c2c(O)n(-c3cccc(C(F)(F)F)c3)c(=O)c3ccccc23)[nH]c1=O` it is 8.07 µM (active).
The entry for `COc1ccc(CC(O)COS(N)(=O)=O)cc1` (centres undefined) is “inactive”; for `C/C(=N\NC(=O)CSc1nc2ccccc2o1)c1ccc(O)cc1` it is 6.4 µM (active).
As to `C=CCn1c(CNc2ccccc2)nnc1SCC(=O)N/N=C/c1ccc(O)cc1O`, the concentration for half-maximal inhibition (IC50) was 4.22 µM (active).
The figure for `COc1cccc(C(=O)Nc2ccc3c(c2)n(C)c(=O)n3C)c1` is 12.6 µM (active); for `COc1ccc(C2CC(=O)N3CN(c4ccccc4F)CSC3=C2C#N)cc1OC` (centres undefined) it is “inactive”; for `CC1=C(C#N)c2nc(N)c(C#N)c(C)c2/C1=C\c1ccc(OCC(=O)O)c(Cl)c1` it is 95.7 µM (active).
As for `CC(=O)N1CCN(c2ccc(NCc3cccc4ccccc34)cc2)CC1`, the half-maximal inhibitory concentration (IC50) was 4.52 µM (active).
For `Oc1ccc(C2=Nn3c(nnc3-c3ccco3)SC2)cc1O`, the IC50 is 4.93 µM (active).
With `CN(C)c1ccc(NC2=C([N+](=O)[O-])CS(=O)(=O)C2)cc1`, the half-inhibitory concentration (IC50) was 3.14 µM (active).
For the compound `O=C(CCN1C(=O)/C(=C\C=C\c2ccccc2)SC1=S)Nc1ccc(C(=O)O)cc1`, the IC50 entry is “inactive”.
Under `Cc1cc(NC(=O)CN2CCN(c3ccc(O)cc3)CC2)no1` stands 4.08 µM (active); under `Nc1ccc(Nc2ccccc2)c(S(=O)(=O)O)c1`, 4.02 µM (active).
`Nc1ccc(OCC(O)C[n+]2ccc(CCS(=O)(=O)[O-])cc2)cc1` (centres undefined): the IC50 is 4.65 µM (active).
Under `CC(C)(C)CC(=O)NC(=S)Nc1ccccc1[N+](=O)[O-]` stands “inactive”.
The entry for `O=C(c1cccs1)N1CCN(C(=O)C2CCCO2)CC1` (centres undefined) is “inactive”; for `CCOC(=O)C1=C(O)C(=O)N(Cc2cccnc2)C1c1ccc(OC)cc1` (centres undefined) it is “inactive”; for `CCOC(=O)Cn1c(=O)oc2cc(S(=O)(=O)NCCC(C)C)ccc21` it is “inactive”.
Under `COc1cc(OC)c(C2CC(=O)N3CN(C)CSC3=C2C#N)cc1OC` (centres undefined) stands 83.4 µM (active); under `Cc1ccc(S(=O)(=O)Nc2c(O)ccc3ccccc23)cc1`, 70.6 µM (active).
In the case of `CN(C)S(=O)(=O)c1cccc(-n2sc3ccccc3c2=O)c1`, the IC50 was 8.98 µM (active).
`COc1ccc(-n2c(=O)c3c4c(sc3n3c(=S)[nH]nc23)CCC4)cc1`: the half-inhibitory concentration (IC50) was 12 µM (active).
The figure for `N#C/C(=C\c1ccccc1OCc1ccc(C(=O)O)cc1)C(=O)Nc1ccc(O)cc1` is 5.71 µM (active); for `CCOC(=O)CN(C(=O)CSc1nnc2c(n1)[nH]c1ccccc12)c1ccccc1` it is “inactive”; for `Cc1[nH]nc2c1C(C(C)c1ccccc1)C(C#N)=C(N)O2` (centres undefined) it is “inactive”.
Turning to `O=S(=O)(Nc1c(O)ccc2ccccc12)c1ccc(F)cc1`, the IC50 entry was “inactive”.
Under `COc1ccc(N2CCN(C(=O)NC3CC(=O)N(c4ccc(OC)cc4)C3)CC2)cc1` (centres undefined) stands 26.8 µM (active).
`O=C(NC1CCCC1)C(c1ccc(F)cc1)N(Cc1ccc(F)cc1)C(=O)c1ccn[nH]1` (centres undefined): the IC50 result is “inactive”.
Under `COc1ccc(/C=N/Nc2nc(N3CCCC3)nc(N3CCCC3)n2)cc1O` stands 3.91 µM (active).
Under `O=C1ON=C(c2ccccc2)/C1=C/c1ccc(OS(=O)(=O)c2ccccc2)cc1` stands “inactive”; under `COc1ccc(-c2c(-c3ccc(O)cc3O)n[nH]c2C)cc1OC`, 13.2 µM (active).
Take `O=C1NN(c2ccccc2)C(=O)/C1=C/c1ccc(-c2ccc(C(=O)O)cc2)o1`: the half-inhibitory concentration (IC50) was 13.4 µM (active).
Under `C=CCOC(=O)C1=C(C)N=c2s/c(=C3\C(=O)N(CC(=O)O)c4ccccc43)c(=O)n2C1c1ccc(OC)cc1` (centres undefined) stands “inactive”.
The entry for `O=c1c2c(-c3ccco3)csc2nc(SCc2cn3cccnc3n2)n1-c1ccccc1` is “inactive”; for `Cc1[nH]n(-c2ccccc2)c(=S)c1C=Nc1ccc([N+](=O)[O-])cc1` it is 48 µM (active); for `CCOc1cc(/C=N/Nc2nc(-c3cccs3)c(NC(C)=O)s2)ccc1O` it is 9.71 µM (active).
Under `O=C(c1ccco1)N1CCN(C(=S)Nc2ccc(F)c(Cl)c2)CC1` stands 39.5 µM (active).
Consider `COc1cc(/C=N/NC(=O)C2=NNC(=O)C2C)ccc1O` (centres undefined), for which the 50% inhibitory concentration (IC50) is 6.5 µM (active).
Under `CN(C(=O)c1ccccc1C(=O)OCC(=O)NCc1cccs1)C1CCCCC1` stands 44.1 µM (active); under `Cc1ccc(/C=N/n2c(-c3ccco3)n[nH]c2=S)cc1`, 16.5 µM (active).
For the compound `O=C(CCSc1ccc(Cl)cc1)N1CCN(c2ccc(O)cc2)CC1`, the IC50 is 7.46 µM (active).
Turning to `O=C(CCc1ccc(O)c(O)c1)N/N=C/c1cc2c(cc1[N+](=O)[O-])OCO2`, the IC50 result is “inactive”.
As to `CCCSC1=N/C(=C\C=C\c2ccco2)C(=O)S1`, the IC50 result was “inactive”.
Turning to `O=C1NN(c2ccccc2)C(=O)/C1=C\c1ccc(-c2cc([N+](=O)[O-])ccc2O)o1`, the IC50 is 6.89 µM (active).
With `Nc1ncc(N=Nc2cc(C(=O)O)ccc2Cl)s1`, the half-inhibitory concentration (IC50) is 12.4 µM (active).
The figure for `CN1CCN(c2nc(Nc3ccc(O)cc3)nc3ccccc23)CC1` is 6.32 µM (active).
Under `CCn1c(SCC(=O)Nc2ccc(N(C)C)cc2)nnc1C1CC1` stands 5.16 µM (active).

(Values after PubChem BioAssay AID2501 (Southern Research Specialized Biocontainment Screening …, 2010).)
